For orientation: viability means a read-out of living cells in per cent, often relative to untreated cells.

Activity calls are given as the source filed them.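 How the source made its calls, unless noted: active means Her2 level under about 52% in both replicate screens, with viability over 70% of control (limit read from the data); inconclusive means Her2 under the limit in one screen only, or viability under 70%; inactive means Her2 level above the set limit.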

For the first assay, the target named is Receptor tyrosine-protein kinase erbB-2 (Homo sapiens) (UniProt P04626). Nature of the assay: reducers of endogenous Her2 protein level, primary screen, SKBR3 breast tumor cells, AlphaScreen, ATP viability (AID 461).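 Further: lower value means less Her2 protein in the cells.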 Conditions: 18-24 h, at 10 µM, hits give low values. Background: Alpha assays give light when donor and acceptor beads are brought close together.
Chain of Receptor tyrosine-protein kinase erbB-2 (Homo sapiens) (P04626 whole entry, looked up): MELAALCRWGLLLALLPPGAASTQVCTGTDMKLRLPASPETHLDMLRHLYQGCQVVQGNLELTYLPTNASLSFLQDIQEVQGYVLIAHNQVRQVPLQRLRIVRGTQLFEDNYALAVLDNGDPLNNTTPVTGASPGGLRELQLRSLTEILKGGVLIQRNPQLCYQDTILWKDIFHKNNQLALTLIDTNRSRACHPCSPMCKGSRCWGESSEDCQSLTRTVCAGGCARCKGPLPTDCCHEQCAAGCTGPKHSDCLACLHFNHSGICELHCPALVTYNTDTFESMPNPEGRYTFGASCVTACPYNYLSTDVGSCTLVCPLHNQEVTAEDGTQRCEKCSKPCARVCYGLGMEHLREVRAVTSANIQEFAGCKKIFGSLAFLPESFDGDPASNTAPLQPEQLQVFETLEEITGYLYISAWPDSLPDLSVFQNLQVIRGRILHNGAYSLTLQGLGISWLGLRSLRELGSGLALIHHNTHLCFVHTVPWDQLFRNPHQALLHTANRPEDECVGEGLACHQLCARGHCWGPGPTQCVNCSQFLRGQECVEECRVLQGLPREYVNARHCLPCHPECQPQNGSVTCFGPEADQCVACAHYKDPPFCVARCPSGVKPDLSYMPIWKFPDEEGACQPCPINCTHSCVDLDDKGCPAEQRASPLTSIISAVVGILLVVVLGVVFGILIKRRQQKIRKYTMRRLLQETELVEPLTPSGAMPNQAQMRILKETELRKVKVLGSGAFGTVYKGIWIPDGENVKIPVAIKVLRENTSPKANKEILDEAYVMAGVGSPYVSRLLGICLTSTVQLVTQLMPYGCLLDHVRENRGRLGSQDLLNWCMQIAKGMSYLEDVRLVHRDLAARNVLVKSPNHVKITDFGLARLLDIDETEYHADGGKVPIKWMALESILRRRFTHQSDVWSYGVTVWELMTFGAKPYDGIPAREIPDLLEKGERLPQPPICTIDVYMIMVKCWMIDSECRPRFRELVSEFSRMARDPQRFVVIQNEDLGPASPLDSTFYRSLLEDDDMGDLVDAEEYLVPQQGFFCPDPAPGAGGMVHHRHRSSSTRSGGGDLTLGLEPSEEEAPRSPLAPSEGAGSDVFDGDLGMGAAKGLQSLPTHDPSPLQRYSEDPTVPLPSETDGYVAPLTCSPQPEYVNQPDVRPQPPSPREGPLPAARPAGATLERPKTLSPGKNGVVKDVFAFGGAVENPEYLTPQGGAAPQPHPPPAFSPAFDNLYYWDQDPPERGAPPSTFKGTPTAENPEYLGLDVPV
On to `Cc1cc(C)cc(-n2ccnc2SCC(=O)Nc2ccc3c(c2)OCCO3)c1`, for which the Her2 level was 93.5% (inactive).

As to `CC(C)CNC(=O)c1ccccc1NC(=O)CN(c1ccc2c(c1)OCCO2)S(C)(=O)=O`, the Her2 level was 121% (inactive).

With `N#Cc1cnn(Cc2ccc(Cl)cc2)c1N`, the Her2 level is 97.5% (inactive).

On to `Cc1cc(C)c2cc(CN(CC3CCCO3)C(=O)NC3CCCCC3)c(=O)[nH]c2c1` (stereo not drawn), for which the Her2 level is 89.5% (inactive).

`Cc1cc2c(cc(C(=O)OCC(=O)NCc3cccs3)n2C(C)C)o1`: the Her2 level was 63.5% (inactive).

Turning to `CCCOc1ccccc1NC(=O)c1ccc(N)cc1`, the Her2 level is 84% (inactive).

For `COC(=O)/C=c1\sc2ncnn2c1=O`, the Her2 level is 97.5% (inactive).

For the molecule `COc1cccc(CN=CC2=C(O)CC(C)(C)CC2=O)c1OC`, the Her2 level was 114% (inactive).

Turning to `CC(=O)Nc1ccc(NC(=O)C(C)Oc2ccccc2F)cc1` (stereo not drawn), the Her2 level was 102% (inactive).

As to `Cc1nnc(NC(=O)CSc2nnc(-c3ccc(S(=O)(=O)N4CCCC4)cc3)n2C)s1`, the Her2 level is 88.5% (inactive).

Turning to `CCn1ncc(C2=NOC(C(=O)Nc3ccc4c(c3)OCO4)C2)c1C` (stereo not drawn), the Her2 level was 139% (inactive).

As to `COC(=O)C1=CN(C)C=C(C(=O)OC)C1c1ccc(O)c(OC)c1`, the Her2 level was 98% (inactive).

Regarding `COc1ccccc1-c1nc(SCc2ccccn2)n[nH]1`, the Her2 level is 78.5% (inactive).

For `CCOC(=O)Cn1c(CN2CCOCC2)nc2c1c(=O)[nH]c(=O)n2C`, the Her2 level is 109% (inactive).

`O=C(O)c1ccc2noc(-c3ccccc3)c2c1`: the Her2 level was 106% (inactive).

As to `O=S(CC(O)COCc1ccc(Cl)cc1)c1ccccn1` (stereo not drawn), the Her2 level was 90.5% (inactive).

For `CCn1c(CCNC(=O)c2cccs2)nnc1SCC(=O)c1ccc(OC)cc1`, the Her2 level is 138% (inactive).

For the molecule `O=C(Cn1ncc2c(=O)oc3ccccc3c21)Nc1nc2ccccc2s1`, the Her2 level is 102% (inactive).

As for `COCc1nnc(NS(=O)(=O)c2ccc(Br)cc2)s1`, the Her2 level is 92% (inactive).

For `COc1ccc(S(=O)(=O)NCc2ccc(C(=O)O)cc2)cc1`, the Her2 level was 99% (inactive).

For the molecule `Cc1ccc(S(=O)(=O)CC2CSc3nnc(C)c(=O)n32)cc1` (stereo not drawn), the Her2 level is 112% (inactive).

In the case of `Cc1occc1C(=O)Nc1cccnc1`, the Her2 level is 92% (inactive).

In the case of `CN(C1CCCCC1)S(=O)(=O)c1ccc(S(=O)(=O)N2CCCC2)cc1`, the Her2 level is 92% (inactive).

`Cn1cccc1Cc1nnc(SCC(=O)Nc2ccccc2F)n1CCc1ccccc1`: the Her2 level is 91% (inactive).

For the molecule `COc1ccc(C(=O)CSc2nc(C)cc(=O)[nH]2)cc1`, the Her2 level is 87.5% (inactive).

As for `CCCCCC1CC(CC#CCN2CCOCC2)C(=O)O1` (stereo not drawn), the Her2 level was 102% (inactive).

Take `O=C(COc1ccccc1)Nc1ccccc1N1CCN(c2ccccc2)CC1`: the Her2 level is 86% (inactive).

With `Brc1ccc(C2=Nn3c(nnc3-c3ccncc3)SC2)cc1`, the Her2 level is 79.5% (inactive).

`Cc1nc2sc3c(c2c(=O)o1)CCC3`: the Her2 level was 80.5% (inactive).

`Cc1ccc(S(=O)(=O)Cn2nnnc2CN(Cc2ccco2)Cc2cccs2)cc1`: the Her2 level is 97.5% (inactive).

For the molecule `CC(=O)NCc1ccc(C(=O)CSc2nnc(-c3ccncc3)n2Cc2ccccc2)o1`, the Her2 level is 92.5% (inactive).

Regarding `CCOC(=O)c1ccc(Oc2nc(NC)nc(OC)n2)cc1`, the Her2 level is 108% (inactive).

Consider `O=P(O)(O)C(O)C(F)(F)C(F)(F)C(F)(F)C(F)F` (stereo not drawn), for which the Her2 level was 77.5% (inactive).

On to `COc1ccc(C)cc1NC(=O)CN1CCN(S(=O)(=O)c2ccc(Cl)cc2)CC1`, for which the Her2 level is 87% (inactive).

In the case of `COc1ccc(OC)c2[nH]c(=O)c(CCNC(=O)CC(C)C)cc12`, the Her2 level is 104% (inactive).

Take `O=S(=O)(Cc1ccccc1)N1CCN(Cc2ccccc2)CC1`: the Her2 level was 109% (inactive).

Take `COC(=O)C1C(=O)C2=C(CC1C)NC(=O)CC2c1ccccc1` (stereo not drawn): the Her2 level was 97% (inactive).

With `CC(C)CCNC(=O)C(c1ccco1)N(CC1CCCO1)C(=O)Cn1nnc2ccccc21` (stereo not drawn), the Her2 level was 100% (inactive).

Take `CC(C)COc1ccc(-c2nnn(CC(=O)N3CCCC3)n2)cc1`: the Her2 level is 85% (inactive).

Tested on in a further assay: not listed separately
Nature of the assay: SK-BR-3 cell growth inhibitors, pilot screen, 24 h, human (AID 572;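 active means viability at or below 10% of carrier control in both of two separate runs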;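 further: compound exposure lasted between 18 and 24 h rather than exactly 24 h; 100% = carrier-treated control wells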). Conditions: SK-BR-3 viability, CellTiter-Glo luminescence, at 10 µM, hits give low values. In general terms: ATP-based viability assays read luminescence as a measure of living cells.
For `Cc1cc(C)cc(-n2ccnc2SCC(=O)Nc2ccc3c(c2)OCCO3)c1`, the viability is 119% (inactive).

As to `CC(C)CNC(=O)c1ccccc1NC(=O)CN(c1ccc2c(c1)OCCO2)S(C)(=O)=O`, the viability is 92% (inactive).

With `N#Cc1cnn(Cc2ccc(Cl)cc2)c1N`, the viability was 92% (inactive).

With `Cc1cc(C)c2cc(CN(CC3CCCO3)C(=O)NC3CCCCC3)c(=O)[nH]c2c1` (stereo not drawn), the viability is 78.5% (inactive).

For `Cc1cc2c(cc(C(=O)OCC(=O)NCc3cccs3)n2C(C)C)o1`, the viability is 83% (inactive).

On to `CCCOc1ccccc1NC(=O)c1ccc(N)cc1`, for which the viability was 95% (inactive).

Regarding `COC(=O)/C=c1\sc2ncnn2c1=O`, the viability was 95% (inactive).

On to `COc1cccc(CN=CC2=C(O)CC(C)(C)CC2=O)c1OC`, for which the viability is 106% (inactive).

As for `CC(=O)Nc1ccc(NC(=O)C(C)Oc2ccccc2F)cc1` (stereo not drawn), the viability was 102% (inactive).

Take `Cc1nnc(NC(=O)CSc2nnc(-c3ccc(S(=O)(=O)N4CCCC4)cc3)n2C)s1`: the viability was 93% (inactive).

Take `CCn1ncc(C2=NOC(C(=O)Nc3ccc4c(c3)OCO4)C2)c1C` (stereo not drawn): the viability was 95.5% (inactive).

`COC(=O)C1=CN(C)C=C(C(=O)OC)C1c1ccc(O)c(OC)c1`: the viability was 96.5% (inactive).

For `COc1ccccc1-c1nc(SCc2ccccn2)n[nH]1`, the viability is 104% (inactive).

Consider `CCOC(=O)Cn1c(CN2CCOCC2)nc2c1c(=O)[nH]c(=O)n2C`, for which the viability is 95% (inactive).

Take `O=C(O)c1ccc2noc(-c3ccccc3)c2c1`: the viability is 127% (inactive).

Regarding `O=S(CC(O)COCc1ccc(Cl)cc1)c1ccccn1` (stereo not drawn), the viability was 100% (inactive).

With `CCn1c(CCNC(=O)c2cccs2)nnc1SCC(=O)c1ccc(OC)cc1`, the viability is 106% (inactive).

For the molecule `O=C(Cn1ncc2c(=O)oc3ccccc3c21)Nc1nc2ccccc2s1`, the viability is 113% (inactive).

Take `COCc1nnc(NS(=O)(=O)c2ccc(Br)cc2)s1`: the viability is 99.5% (inactive).

Consider `COc1ccc(S(=O)(=O)NCc2ccc(C(=O)O)cc2)cc1`, for which the viability is 102% (inactive).

As to `Cc1ccc(S(=O)(=O)CC2CSc3nnc(C)c(=O)n32)cc1` (stereo not drawn), the viability is 136% (inactive).

Take `Cc1occc1C(=O)Nc1cccnc1`: the viability was 101% (inactive).

`CN(C1CCCCC1)S(=O)(=O)c1ccc(S(=O)(=O)N2CCCC2)cc1`: the viability is 84.5% (inactive).

Turning to `Cn1cccc1Cc1nnc(SCC(=O)Nc2ccccc2F)n1CCc1ccccc1`, the viability is 78.5% (inactive).

Regarding `COc1ccc(C(=O)CSc2nc(C)cc(=O)[nH]2)cc1`, the viability was 99.5% (inactive).

For `CCCCCC1CC(CC#CCN2CCOCC2)C(=O)O1` (stereo not drawn), the viability was 86% (inactive).

Consider `O=C(COc1ccccc1)Nc1ccccc1N1CCN(c2ccccc2)CC1`, for which the viability was 80% (inactive).

With `Brc1ccc(C2=Nn3c(nnc3-c3ccncc3)SC2)cc1`, the viability is 94.5% (inactive).

Take `Cc1nc2sc3c(c2c(=O)o1)CCC3`: the viability was 110% (inactive).

With `Cc1ccc(S(=O)(=O)Cn2nnnc2CN(Cc2ccco2)Cc2cccs2)cc1`, the viability is 91.5% (inactive).

Consider `CC(=O)NCc1ccc(C(=O)CSc2nnc(-c3ccncc3)n2Cc2ccccc2)o1`, for which the viability was 99.5% (inactive).

Turning to `CCOC(=O)c1ccc(Oc2nc(NC)nc(OC)n2)cc1`, the viability is 100% (inactive).

For `O=P(O)(O)C(O)C(F)(F)C(F)(F)C(F)(F)C(F)F` (stereo not drawn), the viability was 108% (inactive).

Consider `COc1ccc(C)cc1NC(=O)CN1CCN(S(=O)(=O)c2ccc(Cl)cc2)CC1`, for which the viability is 81.5% (inactive).

Turning to `COc1ccc(OC)c2[nH]c(=O)c(CCNC(=O)CC(C)C)cc12`, the viability is 111% (inactive).

In the case of `O=S(=O)(Cc1ccccc1)N1CCN(Cc2ccccc2)CC1`, the viability is 84.5% (inactive).

`COC(=O)C1C(=O)C2=C(CC1C)NC(=O)CC2c1ccccc1` (stereo not drawn): the viability is 102% (inactive).

On to `CC(C)CCNC(=O)C(c1ccco1)N(CC1CCCO1)C(=O)Cn1nnc2ccccc21` (stereo not drawn), for which the viability was 100% (inactive).

Turning to `CC(C)COc1ccc(-c2nnn(CC(=O)N3CCCC3)n2)cc1`, the viability was 86% (inactive).

The values are drawn from PubChem BioAssay.
